From PubChem BioAssay
LMP1 NFkB inh – EBV LMP1-driven NF-kappaB luciferase reporter inhibitors, primary screen, cell-based, luminescence, single point. inhibition, % at 12.5 µM. 350,000 tested, 0.69% active. AID 504558, 2011. LMP1-induced NF-kappaB luciferase reporter cells; in the data active = inhibition above about 41%; inconclusive = no clear call, values can overlap the other calls;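 note: 0% = neutral control wells and 100% = reference inhibitor control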
HSF1 inhib – HSF1 inhibitors in luciferase reporter cells, primary screen, cell-based, NIH3T3, luminescence. NIH3T3-HGL HSE-luciferase, MG132-induced, luminescence 8 h; active compounds read low. activity change, negative = inhibition, % at 7.5 µM (by protocol). 300,000 tested, 0.77% active. AID 2098, 2009;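 active = more than half of replicate wells show activity change below -50%, luminescence cut by over half; inconclusive = some wells, but at most half, below -50%; inactive = no replicate well below -50%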;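 note: luciferase reports HSF-1 transcriptional activity via heat shock element; 0% = median of DMSO wells and -100% = zero luminescence signal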
LGR2 antag – inhibitors of bursicon-induced LGR2 CRE-luciferase signal, primary screen, cell-based, HEK293, CRE-luciferase reporter, bursicon stimulation; Drosophila bursicon receptor LGR2 (rickets); bursicon-stimulated, 4 h; inhibition, % at 9.99 µM; 380,000 tested, 0.35% active; AID 720647, 2013;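 active = drop in luminescence signal, shown as inhibition above about 50% in the replicate tests, limit read from the data, passing the limit was not always enough; inconclusive = probably only some replicates passing the limit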;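 note: agonist challenge used bursicon conditioned medium at about half maximal strength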
TWEAK Fn14 block – inhibitors of TWEAK-Fn14 signaling, primary screen, luciferase reporter cells, uHTS. inhibition, % at 10 µM. TWEAK-stimulated Fn14 reporter cells, luciferase luminescence, 8 h. 360,000 tested, 2% active; in the data active = inhibition above about 50%
HSF1 activator – HSF-1 activators, primary screen, NIH3T3-HGL cells, MG132 stress, luminescence, single point. NIH3T3-HGL HSF-1 luciferase reporter, 8 h; 100% = twice DMSO control signal. activation, % at 9 µM. 300,000 tested, 1.7% active. AID 504408, 2011;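 active = mean replicate activation of at least 50% with a set share of replicates each reaching 50%; inconclusive = only one of those two conditions met; inactive = mean below 50% and too few replicates reaching it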;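 note: 0% = median of the neutral control wells and 100% = twice that signal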
TROY NFkB inh – inhibitors of TROY-driven NF-kB signaling, primary screen, Q293 LMP1-TROYcd cells, NF-kB luciferase, uHTS; Q293 LMP1-TROYcd NF-kB luciferase reporter, 4 h; 360,000 tested, 0.98% active; inhibition, % at 10 µM;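 active = compounds whose plate-normalised and pattern-corrected inhibition of the luciferase reporter signal at the single screening dose is 50% or more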
Numbers without * were called inactive; ? = inconclusive; . = no result shown. Only some compounds are listed: those with a hit (about 3.6% of all), similar ones and a draw of the others.

SMILES | LMP1 NFkB inh | HSF1 inhib | LGR2 antag | TWEAK Fn14 block | HSF1 activator | TROY NFkB inh
COc1ccc(NC(=O)N(C)C[C@H]2OCCCC[C@H](C)Oc3ccc(NS(=O)(=O)c4cccs4)cc3C(=O)N([C@@H](C)CO)C[C@H]2C)cc1 | . | . | -8 | . | . | .
CCNC(=S)NNC(=O)c1cc(-c2cccc(OC)c2)nc2ccccc12 | -10 | 4 | -4 | -40 | -7 | -34
O=C(O/N=C\c1ccc(N2CCCCC2)c([N+](=O)[O-])c1)c1cccc(Cl)c1 | 5 | 2 | . | -9 | -6 | 12
CO[C@@H]1CN(C)C(=O)c2ccc(NS(=O)(=O)c3ccccc3C)cc2OC[C@H](C)NC[C@@H]1C | . | . | 11 | . | . | .
COc1ccc(C)cc1S(=O)(=O)N1CCN(C(=O)c2ncoc2-c2ccc(F)cc2)CC1 | 1 | -6 | 6 | -15 | 8 | 3
CCCN(C(=O)c1cc(CC)c(C)s1)c1c(N)n(Cc2ccccc2)c(=O)[nH]c1=O | -5 | 2 | -5 | -8 | -10 | -11
CCN(CC)Cc1c(O)ccc2c([N+](=O)[O-])c(C)n(-c3ccc(OC)cc3)c12 | 37 | -30 | . | 74* | -35 | 36
CCOC(=O)[C@H]1[C@H]2COc3ccc(C)cc3[C@@H]2N2C(=O)CN(Cc3ccc(OC)cc3)C(=O)[C@@]12C | 45* | . | 7 | 0 | . | -9
CCCCNC(=O)C1(C)CCN1C(=O)c1ccccc1Br (configuration not stated) | . | . | -4 | 13 | . | -18
CC(=O)NCCC(=O)Nc1nc(-c2ccc3ccccc3c2)cs1 | 0 | 7 | -35 | -5 | 25 | -17
O=C(C[C@H]1C[C@H]2c3cc(NC(=O)Cc4ccncc4)ccc3O[C@H]2[C@H](CO)O1)NCc1ccc(-c2ccccc2)cc1 | . | . | 8 | . | . | .
CN(C)CCN(C(=O)CCS(=O)(=O)c1ccccc1)c1nc2c(F)cccc2s1 | -1 | 5 | -10 | -2 | -14 | 10
O=C(N=Nc1c(O)n(Cc2ccccc2)c2ccccc12)c1ccc(O)cc1 | 1 | 51 | -32 | 37 | 62* | -3
CO[C@H]1CN(C)C(=O)c2cc(NC(=O)c3cnccn3)ccc2OC[C@@H](C)N(C(C)=O)C[C@H]1C | . | . | -15 | . | . | .
COc1ccc(OC)c(NC(=O)CSc2ncnc3c2cnn3-c2ccccc2Cl)c1 | 26 | -6 | . | 74* | -10 | 40
Cc1nc(NCCc2ccccc2)c2oc3ccccc3c2n1 | -3 | -1 | . | 52* | -4 | 30
CN(C)Cc1cn(CC[C@@H]2CC[C@H](N)[C@@H](CO)O2)nn1 | . | . | 8 | . | . | .
COc1n[nH]c(C(=O)NCc2ccccc2)c1[N+](=O)[O-] | 4 | . | 4 | 4 | . | -21
C/C(=N\NS(=O)(=O)c1ccccc1)c1ccc2c(c1)OCCO2 | -16 | -56* | . | 11 | -67 | 1
Cc1cc([N+](=O)[O-])ccc1NC(=O)c1csc(C)c1C | -44 | 24 | -65 | -27 | 53* | -12
Cc1noc(C)c1S(=O)(=O)Nc1ccc2c(c1)CC(=O)N([C@@H](C)CO)C[C@@H](C)[C@H](CN(C)C(=O)Nc1ccc(F)cc1)O2 | . | . | -23 | . | . | .
COc1ccc(-c2nc(-c3ccc(NC(=O)c4ccncc4)cc3)no2)cc1OC | 27 | 1 | . | 94* | 7 | 67*
COc1cc2sc3ccc(C#CC4(O)CCCCC4)cc3c(=O)c2cc1OC | -59 | -59* | 94* | 92* | -59 | 84*
CO[C@H](CN(C)C(=O)c1cnccn1)[C@@H](C)CN([C@H](C)CO)S(=O)(=O)c1ccc(C)cc1 | . | . | 19 | . | . | .
COc1ccccc1CN=C1Nc2ccccc2CS1 | -19 | 67 | -33 | -17 | 123* | -46
SMILES | LMP1 NFkB inh | HSF1 inhib | LGR2 antag | TWEAK Fn14 block | HSF1 activator | TROY NFkB inh
CCCCN1C(C)=CC(=C2C(=O)c3ccccc3C2=O)C=C1C | 4 | -1 | 60* | 53* | -18 | 60*
CC(=O)c1ccc(NC(=S)Nc2cccc3cnccc23)cc1 | -4 | 33 | 12 | 60* | 43 | 34
COC(=O)Nc1ccc(S(=O)(=O)Nc2cccc3ccccc23)cc1 | 6 | 33 | . | 23 | 68* | 42
COc1ccc(S(=O)(=O)NCCc2c(C)nn(C)c2Oc2ccccc2)cc1 | 4 | 1 | . | 4 | 12 | 14
O=C(COC(=O)c1ccc2c(c1[N+](=O)[O-])C(=O)c1ccccc1C2=O)NC1CC1 | 0 | 92 | -6 | 31 | 124* | 17
CCC(=O)N1[C@H](CO)[C@H](c2ccccc2)C12CN(C(=O)Nc1cccc(OC)c1)C2 | . | . | 9 | . | . | .
COc1cc(/C=N/Nc2nc(C)cc(C)n2)ccc1O | 15 | . | -26 | -10 | . | -10
COC(C(=O)C(O)C(C)O)C1Cc2cc3cc(OC4CC(OC5CC(O)C(O)C(C)O5)C(O)C(C)O4)c(C)c(O)c3c(O)c2C(=O)C1OC1CC(OC2CC(OC3CC(O)C(OC)C(C)O3)C(O)C(C)O2)C(O)C(C)O1 (configuration not stated) | 80* | . | 5 | 85* | . | 8
FC(F)(F)c1ccc(N2CCN(c3cc(-c4ccccc4)nc4ncnn34)CC2)nc1 | 30 | -6 | . | 80* | 6 | 67*
O=C(N/N=C/c1cn(-c2cccs2)nc1-c1ccccc1)c1ccccc1Cl | -8 | 22 | . | 21 | 59* | -27
COc1ccc2c3c([nH]c2c1)[C@@H](CO)N(Cc1ccccc1F)CC31CN(C(=O)C2CCC2)C1 | . | . | -4 | . | . | .
CCOC(=O)/C(C#N)=C/c1c(N2CCN(c3ccccc3)CC2)nc2ccccn2c1=O | -2 | 56 | -65 | 8 | 93* | -34
CCC(=O)N(C)C[C@H]1Oc2cc(C#CC(C)C)ccc2S(=O)(=O)N([C@@H](C)CO)C[C@H]1C | . | . | 0 | . | . | .
OCCN1CCN(Cc2cc(Cl)c3cccnc3c2O)CC1 | 23 | -2 | 20 | -1 | 19 | 11
COc1cccc(S(=O)(=O)N2CC3(CN[C@H](CO)c4[nH]c5cc(OC)ccc5c43)C2)c1 | . | . | -28 | . | . | .
COc1cc2c(cc1OC)CN(c1ccc(C(F)(F)F)cn1)CC2 | -21 | 66 | 9 | 51* | 102* | -10
O=C(OCC(=O)N1CCCC1=O)c1nc(Cl)c(Cl)c(Cl)c1Cl | -32 | 9 | -13 | 91* | 22 | 56*
O=C(c1cc(-c2ccc(Cl)cc2Cl)on1)N1CCOCC1 | 26 | 11 | ? | 71* | 31 | 31
